Where “and” joins values, the source holds several entries; their conditions need not be identical. Equal entries are not always repeated. Results filed as inconclusive are left out. A call without a number means that no potency is given here. Some compounds were tested as several samples or in several runs, with calls that do not always agree. Calls of active or inactive are those of the source. The call rests on the fitted dose curve; in most records, active means well fitted curve in the direction sought with a large enough effect in the repeat runs; inconclusive means weak or mixed curves; inactive means no such curve, though single readings can be large; an effect the other way counts as inactive or inconclusive.
What was measured:
[1] = qHTS RealTime-Glo MT Cell Viability Assay in HEK293 cells - 16 hour (AID 1224872); further: nearly all actives have a fitted effect of over 50% in size; further: potency means the concentration at half of the fitted maximal effect; on activity change, negative = cytotoxicity: top concentration of the series differs between compounds
How it was run: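 Nonlytic real-time viability readout: viable cells convert prosubstrate to NanoLuc substrate, giving luminescence proportional to live cell number. HEK293, 600 cells/well, compound added after 5 h, continuous culture at 37 C.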

[2] = qHTS RealTime-Glo MT Cell Viability Assay in HepG2 cells - 8 hour (AID 1224873); further: nearly all actives have a fitted effect of over 55% in size
How it was run: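 HepG2 cells (600/well) mixed with RealTime-Glo MT reagent, settled 5 h at 37 C/5% CO2 before compound addition. Nonlytic NanoLuc luminescence from viable-cell prosubstrate reduction read repeatedly during 40 h treatment at 37 C.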

[3] = qHTS RealTime-Glo MT Cell Viability Assay in HEK293 cells - 40 hour (AID 1224874); details: RealTime-Glo luminescence; max response: stronger effect = lower value; further: nearly all actives have a fitted effect of over 50% in size; further: potency means the concentration at half of the fitted maximal effect
How it was run: (§1)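 Tox21 screen in HEK293 using RealTime-Glo MT chemistry, with cells and reagent co-dispensed. Luminescence proportional to viable cell number was captured at intervals during 40 h compound exposure at 37 C.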

[4] = A CellTox Green Cytotoxicity Assay to monitor cytotoxicity in HEK293 cells - 24 hour (AID 1224875); further: nearly all actives have a fitted effect of over 45% in size; further: potency means the concentration at half of the fitted maximal effect; on activity change: series mostly up to about 77 µM
How it was run: (§2)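 Seeding of HEK293 cells together with cytotoxicity dye preceded a 5 h incubation at 37 C/5% CO2. Test compounds in DMSO were then added and fluorescence monitored across 40 h.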

[5] = A CellTox Green Cytotoxicity Assay to monitor cytotoxicity in HepG2 cells - 16 hour (AID 1224876); further: nearly all actives have a fitted effect of over 45% in size; further: potency means the concentration at half of the fitted maximal effect
How it was run: (§3)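 Nonlytic assay: viable cells exclude the dye, so fluorescence scales with cell death. HepG2 at 600 cells/well, compounds added after 5 h, signal read across 40 h.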

[6] = qHTS RealTime-Glo MT Cell Viability Assay in HepG2 cells - 32 hour (AID 1224877); further: nearly all actives have a fitted effect of over 55% in size
How it was run: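 Luminescence read-out: viable HepG2 cells reduce a prosubstrate to a NanoLuc substrate, giving a signal proportional to live cell number. Reads taken at 0, 8, 16, 24, 32 and 40 h of compound exposure at 37 C.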

[7] = A CellTox Green Cytotoxicity Assay to monitor cytotoxicity in HepG2 cells - 24 hour (AID 1224878); further: nearly all actives have a fitted effect of over 45% in size; further: potency means the concentration at half of the fitted maximal effect
How it was run: as §3

[8] = A CellTox Green Cytotoxicity Assay to monitor cytotoxicity in HepG2 cells - 40 hour (AID 1224879); further: nearly all actives have a fitted effect of over 40% in size; further: potency means the concentration at half of the fitted maximal effect
How it was run: as §3

[9] = qHTS RealTime-Glo MT Cell Viability Assay in HEK293 cells - 0 hour (AID 1224880); further: nearly all actives have a fitted effect of over 45% in size; further: potency means the concentration at half of the fitted maximal effect; on activity change, negative = cytotoxicity: top concentration of the series differs between compounds
How it was run: as §1

[10] = A CellTox Green Cytotoxicity Assay to monitor cytotoxicity in HEK293 cells - 32 hour (AID 1224881); further: nearly all actives have a fitted effect of over 40% in size; further: potency means the concentration at half of the fitted maximal effect
How it was run: as §2

SMILES | Potency [1] | Potency [2] | max response [3] | Potency [4] | Potency [5] | Potency [6] | Potency [7] | Potency [8] | Potency [9] | Potency [10] | Potency [3] | activity change, negative = cytotoxicity [1] | viability change, negative = cytotoxic [2] | activity change [4] | cytotoxicity increase [5] | activity change, negative = cytotoxic [6] | cytotoxicity [7] | cytotoxicity increase [8] | activity change, negative = cytotoxicity [9] | cytotoxicity increase [10]
OCCCS | inactive | inactive | 7.88% (inactive) | inactive | inactive | inactive | inactive | inactive | inactive | inactive | – | – | – | – | – | – | – | – | – | –
CO[C@H]1C=CO[C@@]2(C)Oc3c(C)c(O)c4c(O)c(cc(O)c4c3C2=O)NC(=O)/C(C)=C\C=C/[C@H](C)[C@H](O)[C@@H](C)[C@@H](O)[C@@H](C)[C@H](OC(C)=O)[C@@H]1C | inactive | inactive | -22.2% (inactive) | inactive | inactive | inactive | inactive | inactive | 17.5 µM (active) | inactive | – | – | – | – | – | – | – | – | – | –
CCCCC(CC)COC(=O)c1ccc(O)cc1 (stereo not given) | 54.7 µM (active) | inactive | – | 43.5 µM (active) and 21.9 µM (active) | inactive and 30.9 µM (active) | inactive | 34.7 µM (active) | 34.7 µM (active) | inactive | 43.5 µM (active) and 21.9 µM (active) | 48.8 µM (active) | – | – | – | – | – | – | – | – | –
CCCC(C)CCC(C)=O (stereo not given) | inactive | inactive | 12.6% (inactive) | inactive | inactive | inactive | inactive | inactive | inactive | inactive | – | – | – | – | – | – | – | – | – | –
COc1nccnc1CC(C)C | inactive | inactive | 10.2% (inactive) | inactive | inactive | inactive | inactive | inactive | inactive | inactive | – | – | – | – | – | – | – | – | – | –
CCc1cccc(CC)c1N(COC)C(=O)CS(=O)(=O)O | inactive | inactive | 20.8% (inactive) | inactive | inactive | inactive | inactive | inactive | inactive | inactive | – | – | – | – | – | – | – | – | – | –
Cn1cccc1 | inactive | inactive | 10.4% (inactive) | inactive | inactive | inactive | inactive | inactive | inactive | inactive | – | – | – | – | – | – | – | – | – | –
CCN(CC)c1cccc(C)c1 | inactive | inactive | -4.54% (inactive) | inactive | inactive | inactive | inactive | inactive | inactive | inactive | – | – | – | – | – | – | – | – | – | –
CO[Si](CCCNCCNCCN)(OC)OC | inactive | inactive | 4.89% (inactive) | inactive | inactive | inactive | inactive | inactive | inactive | inactive | – | – | – | – | – | – | – | – | – | –
CC(=O)C=O | inactive | inactive | 3.76% (inactive) | inactive | inactive | inactive | inactive | inactive | inactive | inactive | – | – | – | – | – | – | – | – | – | –
CC(C)(C)c1n[nH]c(=O)n(N)c1=O | inactive | inactive | -0.732% (inactive) | inactive | inactive | inactive | inactive | inactive | inactive | inactive | – | – | – | – | – | – | – | – | – | –
Cc1cnccn1 | inactive | inactive | 8.17% (inactive) | inactive | inactive | inactive | inactive | inactive | inactive | inactive | – | – | – | – | – | – | – | – | – | –
CCc1cccc(CC)c1NC(=O)C(=O)O | inactive | inactive | 9.15% (inactive) | inactive | inactive | inactive | inactive | inactive | inactive | inactive | – | – | – | – | – | – | – | – | – | –
OCCC(O)CO (stereo not given) | inactive | inactive | 15.6% (inactive) | inactive | inactive | inactive | inactive | inactive | inactive | inactive | – | – | – | – | – | – | – | – | – | –
CCCCCCCOC(=O)c1ccc(O)cc1 | 24.6 µM (active) and 21.9 µM (active) | inactive | – | inactive | inactive and 38.9 µM (active) | inactive | 24.5 µM (active) | 24.5 µM (active) | inactive | inactive | 24.6 µM (active) and 19.5 µM (active) | – | – | – | – | – | – | – | – | –
SCCCCCCCCS | inactive | inactive | 9.16% (inactive) | inactive | 19.5 µM (active) | inactive | 19.5 µM (active) | 19.5 µM (active) | inactive | inactive | – | – | – | – | – | – | – | – | – | –
O=C1OC(OC(=O)c2cccnc2Nc2cccc(C(F)(F)F)c2)c2ccccc21 (stereo not given) | inactive | inactive | -1.07% (inactive) | inactive | inactive | inactive | inactive | inactive | inactive | inactive | – | – | – | – | – | – | – | – | – | –
CCC(=O)CC(C)CC (stereo not given) | – | – | 3.72% (inactive) | – | – | – | – | – | – | – | – | 5.55% [at 0.29 µM] (inactive) | 1.82% [at 0.29 µM] (inactive) | 8.11% [at 0.29 µM, stronger effect = higher value] (inactive) | 5.23% [at 0.29 µM] (inactive) | -0.929% [at 0.29 µM] (inactive) | 8.2% [at 0.29 µM] (inactive) | 5.43% [at 0.29 µM] (inactive) | 6.1% [at 0.29 µM] (inactive) | 9.56% [at 0.29 µM] (inactive)
CCOC(OCC)C(=O)c1ccccc1 | inactive | inactive | 0.351% (inactive) | inactive | inactive | inactive | inactive | inactive | inactive | inactive | – | – | – | – | – | – | – | – | – | –
CCCC(O)C(O)CO (stereo not given) | inactive | inactive | 4.32% (inactive) | inactive | inactive | inactive | inactive | inactive | inactive | inactive | – | – | – | – | – | – | – | – | – | –
O=c1cccc[nH]1 | inactive | inactive | 12.2% (inactive) | inactive | inactive | inactive | inactive | inactive | inactive | inactive | – | – | – | – | – | – | – | – | – | –
